In PubChem BioAssay (NCATS):
Unmarked numbers belong to inactive results. Inconclusive results are not listed. Activity calls are given as the source filed them. Unless noted, calls follow the shape of the dose curve; as a rule, active = well fitted curve in either direction with a large enough effect (not every such curve was filed as active); inconclusive = small, poorly fitted or top-dose-only effect, or another doubt; inactive = flat fitted curve, though single readings scatter.

Columns and labels:
[1] = biological target: Lysosomal acid glucosylceramidase (Homo sapiens) (UniProt P04062); experiment: Glucocerebrosidase-p2 (AID 348; in the data active = potency below about 10 µM; also: potency is read from the fitted curve at half-maximal effect); conditions: purified GBA, blue fluorogenic substrate, 40 min
Outline: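 Compounds titrated from 0.6 nM upwards against 0.2 nM enzyme in pH 5.9 citric acid/KH2PO4, taurocholate, tween-20; blue fluorogenic substrate 80 uM, 40 min room temperature, stopped and read Ex 365/Em 440 for AC50.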

[2] = AP1 Signaling Pathway (AID 357); conditions: ME-180 AP-1-bla reporter, EGF-induced, beta-lactamase ratio, 5 h; at 7.69 µM (top of the series) unless noted;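 also: ME-180 reporter cells stimulated with EGF at its EC50 level; % is scaled to controls: 0 for no effect and ±100 for the full control effect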
Outline: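 Cells are seeded overnight, exposed to compound titrations and an EC50 level of EGF for 5 hours at 37 °C, then loaded with CCF4 dye for 2.5 hours. Beta-lactamase activity under the AP-1 element is read as a blue/green ratio.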

[3] = biological target: Cytochrome P450 1A2 (Homo sapiens) (UniProt P05177); experiment: p450-cyp1a2 (AID 410; calls by dose curve; also: potency is read from the fitted curve at half-maximal effect;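 as to activity change, negative = inhibition: -100% = full effect of reference inhibitor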); conditions: recombinant CYP1A2, luciferin-ME demethylation, luminescence; series mostly up to 11.4 µM
Outline: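 Inhibition was calculated relative to 57 uM furafylline (full inhibition). The reaction used human CYP1A2 at 20nM with Luciferin-ME at its Km, 100uM, driven by an NADPH-regenerating system for 60 min at room temperature.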

[4] = NFAT Signaling Pathway (AID 444); conditions: Jurkat NFAT-bla M1, carbachol, beta-lactamase ratio, 5 h; at 7.69 µM (top of the series) unless noted;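 also: carbachol stimulus at about its EC50 of 1 µM final; % is scaled to controls: 0 for no effect and ±100 for the full control effect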
Outline: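 Read-out: CCF4 FRET ratio (460 nm/530 nm) after 1 h RT dye loading, used for %activity and AC50 from titration series. Cells: Jurkat NFAT-β-lactamase/M1 line, treated with compound plus 1 uM carbachol for 5 h, 37 °C.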

[5] = Stat Signaling Pathway (AID 446); conditions: ME-180 SIE beta-lactamase reporter, IL-6 stimulated, 5 h; at 7.69 µM (top of the series) unless noted;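 also: ME-180 cervical cancer cells given 40 pM IL-6 alongside compound; SIE-controlled beta-lactamase reporter measured as 460/530 nm FRET emission ratio; % is scaled to controls: 0 for no effect and ±100 for the full control effect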
Outline: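 Reporter line: ME-180 cervical carcinoma, SIE-beta-lactamase. Treatment: compound with 40 pM IL-6, 5 hrs, 37 C, in low-serum OPTI-MEM with 10 mM HEPES pH 7.3. Detection: 460/530 nm fluorescence.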

[6] = biological target: Glucocorticoid receptor (Homo sapiens) (UniProt P04150); experiment: GR-GFP Redistribution (AID 450;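 active = compounds whose dose series gives a full or clear partial fitted curve of increased nuclear translocation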; also: potency is read from the fitted curve at half-maximal effect); conditions: U2OS GR-GFP nuclear translocation, laser cytometry, 2 h
[7] = biological target: Glucocorticoid receptor (Homo sapiens) (UniProt P04150); experiment: GR-EFC Redistribution (AID 451; calls by dose curve; also: potency is read from the fitted curve at half-maximal effect); conditions: CHO-K1 GR-EFC translocation, beta-gal luminescence, 2 h
Outline: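 Translocation of GR-ED fusion to nuclear EA restores b-gal, read by luminescence after 1 h room-temperature detection. Engineered CHO-K1 biosensor cells, 1,000/well, exposed 2 h at 37 C to titrations up to 46 uM final.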

[8] = biological target: Mitogen-activated protein kinase 10 (Mus musculus) (UniProt Q61831); experiment: JNK3 AlphaScreen Assay (AID 530); conditions: JNK3 lysate, c-Jun phosphorylation; series mostly up to 11.4 µM;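 also: kinase came from lysate of stimulated human HepG2 cells; signal reports phosphorylation of biotinylated GST-cJun 1-79 at Ser73 with 10 µM ATP; % is scaled to controls: 0 for no effect and ±100 for the full control effect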
Outline: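 Room-temperature AlphaScreen kinase assay; pre-activated HepG2 lysate as JNK3 source, biotin-GST-cJun(1-79) substrate, 10 uM ATP, compound 15 min preincubation.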

[9] = biological target: 3',5'-cyclic-AMP phosphodiesterase 4B (Homo sapiens) (UniProt Q07343); experiment: qHTS Assay for Inhibitors of PDE-IV (AID 607; active = well fitted activation curve with a large enough effect in the main read-out, with a control signal flat, not every such curve was filed as active; also: % of control where 0% means no effect); conditions: HEK293 ACTOne CNG channel cells, membrane potential fluorescence; series mostly up to 22.9 µM
Outline: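 Cell-based read-out of cAMP via a modified cyclic nucleotide-gated channel and membrane potential dye (535/590 nm) in HEK293 cells expressing PDE4 endogenously. Compounds tested up to 22.9 uM final; 100 uM RO 20-1724 reference.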

Chain of 3',5'-cyclic-AMP phosphodiesterase 4B (Homo sapiens) (Q07343 whole entry, looked up): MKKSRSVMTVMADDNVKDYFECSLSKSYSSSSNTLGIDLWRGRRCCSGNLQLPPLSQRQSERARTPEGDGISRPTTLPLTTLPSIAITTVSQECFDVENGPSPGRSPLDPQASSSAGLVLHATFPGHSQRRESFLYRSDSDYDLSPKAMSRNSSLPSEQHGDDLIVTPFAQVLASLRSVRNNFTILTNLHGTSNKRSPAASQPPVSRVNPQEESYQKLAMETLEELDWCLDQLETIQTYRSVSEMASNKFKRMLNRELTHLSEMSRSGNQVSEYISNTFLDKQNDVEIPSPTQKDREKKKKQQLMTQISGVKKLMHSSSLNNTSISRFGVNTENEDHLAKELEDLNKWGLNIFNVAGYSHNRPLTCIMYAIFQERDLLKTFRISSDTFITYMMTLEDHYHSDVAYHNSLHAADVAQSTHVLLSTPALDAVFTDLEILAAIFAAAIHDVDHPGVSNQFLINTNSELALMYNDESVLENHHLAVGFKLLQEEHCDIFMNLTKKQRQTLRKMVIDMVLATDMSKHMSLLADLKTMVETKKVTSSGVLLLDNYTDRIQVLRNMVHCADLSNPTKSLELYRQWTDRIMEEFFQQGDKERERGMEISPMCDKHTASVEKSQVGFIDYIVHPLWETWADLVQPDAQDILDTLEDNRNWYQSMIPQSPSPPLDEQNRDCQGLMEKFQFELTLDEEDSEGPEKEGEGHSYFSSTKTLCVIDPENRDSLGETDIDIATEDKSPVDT
Chain of Lysosomal acid glucosylceramidase (Homo sapiens) (P04062 whole entry, looked up): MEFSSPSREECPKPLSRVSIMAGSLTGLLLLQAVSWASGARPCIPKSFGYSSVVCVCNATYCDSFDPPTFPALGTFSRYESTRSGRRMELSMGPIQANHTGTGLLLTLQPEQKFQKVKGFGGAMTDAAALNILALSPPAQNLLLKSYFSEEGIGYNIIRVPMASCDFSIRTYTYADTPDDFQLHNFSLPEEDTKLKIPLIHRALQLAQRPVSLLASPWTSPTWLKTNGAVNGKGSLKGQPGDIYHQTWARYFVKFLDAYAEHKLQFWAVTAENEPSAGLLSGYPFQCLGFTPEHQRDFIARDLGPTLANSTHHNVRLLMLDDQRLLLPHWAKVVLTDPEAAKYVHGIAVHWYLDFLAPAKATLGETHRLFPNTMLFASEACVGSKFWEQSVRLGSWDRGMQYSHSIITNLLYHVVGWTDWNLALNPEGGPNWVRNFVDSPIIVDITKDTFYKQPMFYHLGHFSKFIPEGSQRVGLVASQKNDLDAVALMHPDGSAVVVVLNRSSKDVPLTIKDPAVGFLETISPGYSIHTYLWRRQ
Chain of Cytochrome P450 1A2 (Homo sapiens) (P05177 whole entry, looked up): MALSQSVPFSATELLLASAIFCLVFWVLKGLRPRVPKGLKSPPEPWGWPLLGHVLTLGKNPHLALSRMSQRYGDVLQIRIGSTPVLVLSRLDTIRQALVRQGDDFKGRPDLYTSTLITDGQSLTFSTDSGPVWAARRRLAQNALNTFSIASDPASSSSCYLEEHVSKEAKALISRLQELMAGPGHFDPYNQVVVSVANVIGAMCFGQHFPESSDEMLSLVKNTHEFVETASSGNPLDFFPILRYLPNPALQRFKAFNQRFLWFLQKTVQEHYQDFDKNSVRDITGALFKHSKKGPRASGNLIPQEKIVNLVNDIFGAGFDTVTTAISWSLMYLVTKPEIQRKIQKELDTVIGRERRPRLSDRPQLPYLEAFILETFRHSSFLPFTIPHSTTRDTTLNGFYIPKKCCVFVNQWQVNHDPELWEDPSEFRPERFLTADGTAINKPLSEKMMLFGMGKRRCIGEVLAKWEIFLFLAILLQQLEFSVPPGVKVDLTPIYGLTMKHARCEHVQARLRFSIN
Chain of Glucocorticoid receptor (Homo sapiens) (P04150 whole entry, looked up, the tested form may be a part): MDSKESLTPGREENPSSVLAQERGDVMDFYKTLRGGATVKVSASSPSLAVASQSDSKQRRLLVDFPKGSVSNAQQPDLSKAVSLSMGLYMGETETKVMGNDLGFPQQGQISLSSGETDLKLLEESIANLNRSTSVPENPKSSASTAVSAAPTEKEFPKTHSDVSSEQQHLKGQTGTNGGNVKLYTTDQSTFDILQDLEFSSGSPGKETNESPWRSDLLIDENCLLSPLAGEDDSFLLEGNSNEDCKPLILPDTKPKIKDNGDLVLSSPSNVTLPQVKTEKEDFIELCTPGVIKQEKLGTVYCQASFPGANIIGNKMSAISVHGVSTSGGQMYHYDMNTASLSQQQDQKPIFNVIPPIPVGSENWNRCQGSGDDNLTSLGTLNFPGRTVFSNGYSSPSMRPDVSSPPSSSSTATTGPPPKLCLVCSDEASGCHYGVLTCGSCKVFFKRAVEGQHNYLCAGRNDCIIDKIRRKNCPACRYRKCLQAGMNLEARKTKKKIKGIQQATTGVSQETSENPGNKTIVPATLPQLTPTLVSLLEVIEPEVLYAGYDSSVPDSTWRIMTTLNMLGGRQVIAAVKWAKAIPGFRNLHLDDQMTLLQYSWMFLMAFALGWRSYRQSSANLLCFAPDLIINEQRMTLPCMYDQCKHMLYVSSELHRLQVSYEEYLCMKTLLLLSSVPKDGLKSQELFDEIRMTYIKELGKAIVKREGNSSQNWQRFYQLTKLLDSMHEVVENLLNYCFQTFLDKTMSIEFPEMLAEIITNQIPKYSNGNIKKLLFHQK

SMILES | Potency [1] [µM] | activity change, negative = inhibition [2] [%] | Potency [3] | activity change, negative = inhibition [4] [%] | activity, negative = inhibition [5] [%] | Potency [6] [µM] | Potency [7] [µM] | Potency [8] | Potency [9] | activity change, negative = inhibition [3]
CC(=NC1CCCCC1)c1ccccc1O | > 11.4 | 6.06 | inactive | 16.7 | 11 | > 46 | > 9.22 | inactive | inactive | 
N#CC1(Nc2ccc(-c3ccc(NC4(C#N)CCCC4)cc3)cc2)CCCC1 | > 11.4 | -7.74 | 3.16 µM (active) | 14.8 | 19 | > 46 | > 9.22 | inactive | inactive | 
O=C(O)[C@H](Cc1ccc(O)c([N+](=O)[O-])c1)N1C(=O)c2ccccc2C1=O | > 11.4 | 0.441 |  | 11.4 | 2.16 | > 46 | > 9.22 | inactive | inactive | -17.9% [at 2.29 µM]
O=C(O)[C@@H](Cc1c[nH]c2ccccc12)C(=O)NO | > 11.4 | -4.03 | inactive | 4.43 | 4.19 | > 46 | > 9.22 | inactive | inactive | 
Cc1cc(N=Cc2c(CO)cnc(C)c2O)c(N=Cc2c(CO)cnc(C)c2O)cc1C.[Zn] | > 11.4 | -2.68 |  | 14.7 | 7.49 | > 46 | > 9.22 | inactive | inactive | -10.4% [at 2.29 µM]
O=c1ccnc(SCc2ccc(Cl)cc2)[nH]1 | > 11.4 | 0.709 | inactive | 2.66 | 6.94 | > 46 | > 9.22 | inactive | inactive | 
C[C@H](Br)C(=O)c1ccc2cc(Br)c3ccccc3c2c1 | > 11.4 | -18.5 | 0.158 µM (active) | 26.1 | -2.19 | > 46 | > 9.22 | inactive | inactive | 
NC(N)=N/N=C\c1ccc(C2CCNCC2)cc1 | > 11.4 | 7.39 |  | -11.8 | 0.317 | > 46 | > 9.22 | inactive | inactive | -12% [at 2.29 µM]
CC1(C)OC[C@@H]2O[C@H](n3cnc4c(N)nc(Cl)nc43)[C@@H](OS(C)(=O)=O)[C@@H]2O1 | > 11.4 | -1.96 |  | -7 | -0.333 | > 46 | > 9.22 | inactive | inactive | -14.5% [at 2.29 µM]
C[C@]12CCC3c4ccc(OCC(=O)O)cc4CCC3C1CCC2=O (some centres not stated) | > 11.4 | 6.42 |  | -1.29 | 9.48 | > 46 | > 9.22 | inactive | inactive | 0.7% [at 2.29 µM]
CC(C)Cn1cnc2c(Sc3c([N+](=O)[O-])ncn3C)nc(N)nc21 | > 11.4 | -3.59 |  | -13.9 | 11.4 | > 46 | > 9.22 | inactive | inactive | 8.1% [at 2.29 µM]
CN(C)CCn1c(CO)nc2c1c(=O)n(C)c(=O)n2C | > 11.4 | 1.13 | inactive | 1.85 | 6.5 | > 46 | > 9.22 | inactive | inactive | 
COc1ccc([C@H](O)c2ccccn2)cc1 | > 11.4 | -0.268 | inactive | 2.24 | 9.75 | > 46 | > 9.22 | inactive | inactive | 
O=C(O)CSc1nnc2c3ccccc3c3ccccc3c2n1 | > 11.4 | -9.84 | 0.0794 µM (active) | 22.2 | 10.3 | > 46 | > 9.22 | inactive | inactive | 
C[N+]1([C@H](CO)Cc2c[nH]c3ccccc23)Cc2ccccc2C1 | > 11.4 | -7.62 | inactive | -15.6 | 13.4 | > 46 | > 9.22 | inactive | inactive | 
O=C(Nc1nn[nH]n1)c1nc(-c2ccccc2)cc(=O)[nH]1 | > 11.4 | 2.85 | 3.98 µM (active) | 0.574 | -4.08 | > 46 | > 9.22 | inactive | inactive | 
COc1cc(C)cc(OC)c1/C=C\C(=O)O | > 11.4 | 12.4 | inactive | 8.76 | 7.32 | > 46 | > 9.22 | inactive | inactive | 
Cc1cc(Cc2cc(C)c(N)cc2N)c(N)cc1N | > 11.4 | -4.79 | 2 µM (active) | -1.81 | 1.49 | > 46 | > 9.22 | inactive | inactive | 
O=C1C2[C@@H](c3ccccc3)N[C@@H](c3ccccc3)C1[C@H](c1ccccc1)N[C@H]2c1ccccc1 | > 11.4 | -5.02 | inactive | 3.11 | 1.27 | > 46 | > 9.22 | inactive | inactive | 
CCOC(=O)c1c(C)c(C)n2c1NC(=O)C2 | > 11.4 | 3.42 | 2 µM (active) | -19.4 | -3.92 | > 46 | > 9.22 | inactive | inactive | 
CCC(C)(C)c1ccc(Oc2cccc(C(=O)O)c2)cc1 | > 11.4 | -11.1 | inactive | -3.61 | -0.214 | > 46 | > 9.22 | inactive | inactive | 
CN(C)CCSCCO | > 11.4 | 7.7 |  | 2.29 | 9.73 | > 46 | > 9.22 | inactive | inactive | -14.3% [at 2.29 µM]
C[N+]1(C)CCc2cc(O)c(O)cc2[C@H]1Cc1ccc(O)c(O)c1 | > 11.4 | -2.63 |  | -9.29 | 6.76 | > 46 | > 9.22 | inactive | inactive | -12.1% [at 2.29 µM]
CSc1nc(C)cc(Nc2ccc(O)c(CN3CCOCC3)c2)n1 | > 11.4 | -11.8 | 3.98 µM (active) | 12.3 | -6.58 | > 46 | > 9.22 | inactive | inactive | 
Cc1cc(Cl)ccc1OCC(=O)Nc1nc(N)nc(N)n1 | > 11.4 | 7.35 |  | 1.27 | -6.25 | > 46 | > 9.22 | inactive | inactive | 2.1% [at 2.29 µM]
N[C@H]1[C@@H](C(=O)O)[C@H]2C=C[C@H]1C2 | > 11.4 | 7.53 | inactive | 24.6 | 7.88 | > 46 | > 9.22 | inactive | inactive | 
CC(C)(C)CNCCO | > 11.4 | -7.33 |  | 4.1 | 7.24 | > 46 | > 9.22 | inactive | inactive | 6.2% [at 2.29 µM]
CCc1ncc(CO)n1Cc1cccc2ccccc12 | > 11.4 | 11.3 | inactive | 6.66 | 10.1 | > 46 | > 9.22 | inactive | inactive | 
